Results published in ChEMBL document CHEMBL4513216, “Probing the Open Global Health Chemical Diversity Library for Multistage-Active Starting Points for Next-Generation Antimalarials” (ACS Infect Dis, 2020).
The whole screen tested about 68,000 compounds, of which about 2,700 (4%) showed an effect of 50% or more. The sample as a whole holds a higher share of strong results than the screen did.

Tested on: Plasmodium berghei
Experiment: Screen against P. berghei liver stage (PbLuc), transformed with Luciferase, at 2uM
Assay type: functional, HepG2
Conditions: tested at 2 uM

Row | Compound | INHIBITION [%]
1 | O=C(NC1CCC1)C1=NOC2(CCN(Cc3ccc(F)cc3)C2)C1 (configuration not stated) | 34.13
2 | Cc1nc(C(C)C)sc1C(=O)N1CCN(C2CCSCC2)CC1 | 18.77
3 | O=S(=O)(N1CCN(CC2CC2)CC1)N1CCCC1c1ccco1 (configuration not stated) | -20.95
4 | CCC(=O)Nc1ccc(C(C)NC(=O)COC)cc1 (configuration not stated) | -64.67
5 | CCn1c(=O)n(Cc2nc(C3CC3)no2)c2ccccc21 | 30.82
6 | O=C(Cc1ccc(CO)cc1)N1CCN(CC2CC2)[C@@H]2CS(=O)(=O)C[C@@H]21 | 63.46
7 | CS(=O)(=O)c1ccc(C(O)CN2CCC(c3ccn[nH]3)CC2)cc1 (configuration not stated) | 14.82
8 | Cc1c(Br)cc2c(c1C)OCC(N(C)C)C2=O (configuration not stated) | -5.64
9 | CCNC(=O)N(C)C(c1cccnc1)C(C)C (configuration not stated) | 42.2
10 | O=C(c1ccc(NC2CC2)nc1)N1CCC(Nc2cccnn2)CC1 | 22.1
11 | CCOCCN1CCN(CC(=O)N2CCC2)CC1CC (configuration not stated) | 53.98
12 | COCCO[C@H]1CCN(C(=O)c2cnoc2C)[C@H]1Cc1cnn(C)c1 | 63.06
13 | Cc1nn(C)c(Cl)c1CNCc1ccc(OCC(N)=O)cc1 | -5.1
14 | Cc1cc(C)n(CC2CCN(CC(O)COc3ccccc3)CC2)n1 (configuration not stated) | -1.96
15 | CC(=O)N1CCO[C@@H]2CN(S(=O)(=O)c3ccc(C)cc3)CC[C@@H]2C1 | -24.35
16 | O=C(c1ccc[nH]1)N1CCc2onc(COc3cccnc3)c2C1 | -39.67
17 | COC[C@]1(O)CCN(Cc2ccc(N(C)C)nc2)CC1(C)C | 32.21
18 | NC(=O)c1cc(C2CC2)nc2ccc(F)cc12 | -28.49
19 | O=C(NS(=O)(=O)c1ccccc1C(F)(F)F)c1cccc2c1OCCO2 | 37.69
20 | Cc1cnn(CCNC(C)C(=O)Nc2ccc(Cl)cn2)c1 (configuration not stated) | 67.44
21 | CC(C)(C)CNCC1(O)CCCN(Cc2ccccc2F)C1=O (configuration not stated) | 36.66
22 | Cc1ccc2c(c1)OC(C)CN2C(=O)c1c[nH]c(C)cc1=O (configuration not stated) | -33.29
23 | Cc1ccc(-c2noc(CN3CCc4cncnc4C3)n2)cc1 | -49.27

Row | Compound | INHIBITION [%]
24 | CC(C)NC(=O)N1CCCC2(CCCCN2)C1 (configuration not stated) | 21.75
25 | O=C(c1ccsc1)N1CCC(Nc2cccnn2)CC1 | 2.8
26 | Cc1ccc(CN2Cc3c(C(=O)N4CCCC4)nn(C)c3C2)s1 | -64.97
27 | CCOC(=O)NC(CNC(=O)c1cn(C)cn1)CC(C)C (configuration not stated) | 60.9
28 | COc1ncc(CN2CCC3(CCNC(=O)CC3)CC2)cn1 | 0.85
29 | O=C(CC1CC1)N[C@@H]1CN(C(=O)c2cccs2)C[C@@H]2CCCO[C@@H]21 | 45.36
30 | CCc1nc(CN2CCCC(NCc3cnc(C)s3)C2)no1 (configuration not stated) | 77.57
31 | CC(C)N(Cc1ccccn1)C(=O)CCOc1cccc(F)c1 | 5.43
32 | Fc1ccc(CNc2ccccc2Cn2cncn2)cc1 | 32.93
33 | Cn1cccc1C(=O)N1CCC2(CC1)CN(S(C)(=O)=O)c1ccccc12 | 38.64
34 | CN1CCN(Cc2cn3c(n2)CN(C(=O)c2cccn2C)CC3)CC1 | -36.65
35 | O=C(c1ccc(Cl)o1)N1CCCC(c2cc(C(F)(F)F)[nH]n2)C1 (configuration not stated) | -102.06
36 | Cc1cc(C)nc(NC2CCOC3(CCCC3)C2)n1 (configuration not stated) | 10.23
37 | CCN(CC)CCN1CC[C@H]2OCC[C@@]2(C(=O)N2CCOCC2)C1 | 41.38
38 | COCCCN(C)C(=O)c1cccc(Nc2cnccn2)c1 | -5.53
39 | O=C(c1cc2c(s1)CCCC2)N1CCCC1Cn1cccn1 (configuration not stated) | 1.61
40 | CCc1nccc(CN2CCC(CNC(=O)c3occc3C)C2)n1 (configuration not stated) | -4.04
41 | CN(C)S(=O)(=O)N1CC[C@]2(O)CCN(c3ncccn3)C[C@@H]2C1 | 13.51
42 | Cc1ccc2[nH]c(C3CCN(C)CC3)nc2c1 | -5.34
43 | CCCS(=O)(=O)N1C[C@@H]2C[C@H](C(=O)N3CCN(C)CC3)[C@H](C1)O2 | 72.68
44 | O=C1COC2(CCN(Cc3nccs3)CC2)CN1CC1CC1 | 7.86
45 | COc1ccc(C(=O)NCc2cccnc2N2CCOCC2)o1 | -49.51
46 | CN(CC1Cc2ccccc2CN1C)C(=O)CSc1ccccn1 (configuration not stated) | 35.54

Row | Compound | INHIBITION [%]
47 | CC(C)OC(=O)N1CCCCC1CCn1cccn1 (configuration not stated) | 29.71
48 | Cc1nn(C)c(N2CCOCC2)c1CNCC1CCCN1C (configuration not stated) | 53.98
49 | CCOc1ccc(CC(=O)Nc2cnccc2SCCCO)cc1 | -15.31
50 | COC(=O)[C@H]1CN(C(=O)NC(C)C)CCN1C(=O)C1CCCCC1 | 16.67
51 | CSCC[C@H](N)C(=O)NCc1cc2n(n1)CCCN(C1CCCCC1)C2 | -46.68
52 | C[C@H]1C[C@H]2CN(S(=O)(=O)c3ccc(F)cc3)CC[C@H]2O1 | 47.42
53 | CN(C)c1cc2c(nn1)CCN(C(=O)C1Cc3ccccc3S1)C2 (configuration not stated) | 65.77
54 | CCN(CC)c1ccc(NS(=O)(=O)c2cnn(C(C)C)c2)cn1 | 3.17
55 | C[C@H]1C[C@@H]2CCN(Cc3ccccn3)C[C@H]2O1 | 0.78
56 | CCN1C[C@H]2C3(CCN(C(=O)NC(C)C)CC3)CC[C@@]2(C(=O)NC)C1 | 45.36
57 | COc1cc(C(=O)N(C2CC2)C2CC(=O)NC2=O)ccc1C (configuration not stated) | 11.18
58 | COc1ccc(NS(=O)(=O)C=c2[nH]c(=O)n3cccc3c2=O)cc1Cl | 1.52
59 | Cc1noc(C)c1-c1cncc(C2CCCN2Cc2cn(C)cn2)n1 (configuration not stated) | 50.32
60 | Cc1nn(C)c(Oc2ccc(Cl)cc2)c1CN1CCC(CN)C1 (configuration not stated) | 64.9
61 | CCOCCn1c(=O)[nH]c2cc(C(=O)N(C)Cc3cc(C)[nH]n3)ccc21 | 14.24
62 | CCC(CO)NCc1ccc(-c2ccccc2)o1 (configuration not stated) | 12.02
63 | COc1cc(C)c(S(=O)(=O)CC(=O)N(C)C2CC2)cc1OC | 51.87
64 | Cn1nc(-c2cccs2)cc1[C@H]1CN2CC[C@H]1C[C@@H]2CNS(C)(=O)=O | 40.83
65 | OC(COCc1cccs1)CSc1nnc2ccccn12 (configuration not stated) | 45.82
66 | COc1ccc(F)cc1C(=O)C1CCCN(Cc2cnc(C)s2)C1 (configuration not stated) | 72.49
67 | Cc1nc2c(c(N(C)CC3Cc4ccccc4CN3C)n1)CCNCC2 (configuration not stated) | 57.75
